B2AR arrestin: recruits beta-arrestin to the human beta2-adrenergic receptor; beta-arrestin recruitment to beta2AR, cell-based reporter; 330,000 compounds, 0.02% hits; Potency, µM (doses to about 46.1 µM), for the others: top-dose activation, actives largely listed as activators; active = well fitted activation curve with a large enough effect; inconclusive = small, poorly fitted or top-dose-only effect;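 also: potency is read from the fitted curve at half-maximal effect; 0% = DMSO controls and full agonism = EC100 isoproterenol or metaproterenol; nearly all actives have a fitted effect of over 65% in size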
Target sequence (P07550 whole entry, looked up): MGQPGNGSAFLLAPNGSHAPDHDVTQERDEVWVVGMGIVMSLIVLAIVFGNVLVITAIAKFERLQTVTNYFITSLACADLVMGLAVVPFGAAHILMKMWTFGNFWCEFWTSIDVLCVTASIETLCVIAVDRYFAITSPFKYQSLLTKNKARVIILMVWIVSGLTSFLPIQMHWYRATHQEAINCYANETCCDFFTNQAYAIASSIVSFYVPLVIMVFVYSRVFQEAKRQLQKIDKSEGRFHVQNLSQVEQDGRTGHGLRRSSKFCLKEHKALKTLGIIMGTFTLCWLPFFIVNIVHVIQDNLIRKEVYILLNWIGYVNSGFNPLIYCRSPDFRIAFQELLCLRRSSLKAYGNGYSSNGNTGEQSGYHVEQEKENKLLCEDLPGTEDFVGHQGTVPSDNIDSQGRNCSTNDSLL
Giardia kill: kills Giardia lamblia; Giardia lamblia trophozoite viability; activity change, % at 7.66 µM, hits read low; 340,000 compounds, 0.15% hits; in the data active = activity change below about -80%; inconclusive = between about -30% and that limit;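 also: parasites exposed to compound for two days anaerobically before the ATP read; % is scaled to controls: 0 for no effect and ±100 for the full control effect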
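ATP-content bioluminescence gauges trophozoite survival. Cells (100/well) receive compound and incubate anaerobically for 48 hrs at 37 deg C; detection reagent follows for 15-30 min at room temperature.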
DRD3 antagonist: D3 dopamine receptor (human) antagonism; AID 652054; max response, negative = inhibition, %; D3R cells, DiscoveRx beta-arrestin luminescence, antagonist mode; hits give low values; 360,000 compounds, 2.5% hits; in the data active = max response below about -50%; inconclusive = no clear call, values can overlap the other calls; also: % is scaled to controls: 0 for no effect and ±100 for the full control effect
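Cells expressing the human receptor were seeded at 1500 cells/well, incubated overnight at 37 degrees C in 5% CO2, then exposed to library compounds with dopamine controls for 90 minutes at 37 degrees C before luminescent detection.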
DRD3 agonist: activates the human D3 dopamine receptor; max activation, %; 410,000 compounds, 0.58% hits; D3R DiscoveRx beta-arrestin cells, luminescence, 90 min; AID 652048; P35462; in the data active = max activation above about 30%; also: 0% is about no effect
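Cells at 1500/well, incubated overnight, then treated with pinned compounds (dopamine as control) for 90 min at 37 degrees C. DiscoveRx reagent added for 30 - 60 minutes at room temperature; luminescence read.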
Numbers without * were called inactive; ? = inconclusive; . = no result shown. In the library only some 2.8% were active in any assay of this set; here they are far more common.

SMILES	B2AR arrestin	Giardia kill	DRD3 antagonist	DRD3 agonist
CCn1c2ccccc2c2cc(CN3CCN(Cc4ccc(Br)cc4)CC3)ccc21	.	.	.	-45
COC(=O)CN1C(=O)[C@@H]2[C@H](C1=O)[C@@H]1CC(C(=O)OC)=C[C@@H](C(=O)OC)C3C1=C(C(=O)[C@]3(C)NC(=O)c1ccccc1)[C@@H]2C (stereo partly drawn)	.	12	.	.
O=C(Nc1ccccc1C(=O)OCC(=O)c1c[nH]c2ccccc12)c1ccco1	1%	6	19	35*
Cn1c(=O)c2c(n3cnnc13)-c1ccccc1CC21CCCC1	0%	-21	-56*	3
O=C(Nc1ccc(N2CCN(C(=O)c3ccco3)CC2)c(Cl)c1)c1cc2ccccc2o1	0%	-19	-1	36*
CCOC(=S)SSC(=S)OCC	.	.	.	7
COc1cc(COCC(O)CN2CCc3ccccc3C2)cc(OC)c1OC (stereo not drawn)	1%	-15	-85*	-10
CC12CCC=CC1C(c1ccc(F)c(/C=C/c3ccccc3)c1)N(Cc1ccccc1)C2=O (stereo not drawn)	.	9	.	.
CNc1ccc(-c2cccc([N+](=O)[O-])c2)cn1	.	.	-59*	-8
CCc1ccc(OCC(O)CN2CCCC2)cc1 (stereo not drawn)	-1%	9	14	-5
CN(C)CCC1Sc2ccccc2Oc2ccccc21 (stereo not drawn)	-1%	22	-64*	0
O=C(COc1ccccc1)N/N=C/c1ccc([N+](=O)[O-])o1	4%	-97*	-9	-1
COC(=O)c1ccc(-n2c(C)cc(C(=O)CSc3cccc[n+]3[O-])c2C)cc1	0%	10	12	16
CCc1c2c(nc3ccc4c(c13)OCCO4)-c1nc3ccccc3c(=O)n1C2	.	-13	.	.
O=C(Nc1ccc(S(=O)(=O)N2CCOCC2)cc1)c1ccc([N+](=O)[O-])o1	-1%	-83*	?	-8
Cc1cc(NC(=O)CSc2nc3cc4c(cc3c(=O)n2CCc2ccccc2)OCO4)no1	0%	6	-53*	2
C=CCc1ccccc1OCCSc1nc(-c2cccs2)nc2cc(=O)[nH]n12	.	.	.	5
COc1ccc(C(=O)NN/C=C/C(=O)c2ccc(Br)cc2)cc1	.	.	-29	-11
CN(C)CCCN(C(=O)CCOc1ccccc1)c1nc2ccc(F)cc2s1	0%	-29	-91*	-24
CCCCCCc1cc2cc(S(=O)(=O)c3ccc(F)cc3)c(=O)oc2cc1O	0%	-16	12	49*
COc1cc(C(=O)NCCN2CCN(C(=O)c3cc(OC)c(OC)c(OC)c3)CC2)cc(OC)c1OC	0%	-2	15	2
Cc1ccc(C2(C)NC(=O)N(CC(=O)Nc3cc(C)on3)C2=O)cc1 (stereo not drawn)	-1%	-12	23	-3
CCCCn1c(SCC(=O)Nc2nnc(C(C)C)s2)nc2c1c(=O)n(C)c(=O)n2C	0%	2	4	41*
NC(=O)CC(NC(=O)c1ccccc1)c1ccc(N2CCC(Br)CC2)c([N+](=O)[O-])c1 (stereo not drawn)	0%	-14	0	13
COc1ccc(-n2ncc(C(C)NS(=O)(=O)c3cccs3)c2C)cc1 (stereo not drawn)	3%	-15	-76*	-2
SMILES	B2AR arrestin	Giardia kill	DRD3 antagonist	DRD3 agonist
COc1ccc(CCNC(=O)CCc2c(C)c3cc4c(C)c(C)oc4cc3oc2=O)cc1OC	.	.	.	6
Cc1cc(C(=O)CSc2nc3ccc(Cl)cc3[nH]2)c(C)n1C	0%	-2	-6	33*
CC(=O)Nc1ccc([N+](=O)[O-])cn1	-1%	0	-53*	-8
Cn1cccc1-c1nc2ccccc2n1Cc1ccccc1	0%	-20	-54*	-1
CCN1C(=O)[C@H]2[C@@H](c3ccc(C)cc3)N3C(=O)N(c4ccc(OC)cc4)C(=O)[C@@]3(CC)[C@H]2C1=O	0%	33	0	46*
O=C(O)c1ccccc1-c1c2cc(I)c(=O)c(I)c-2oc2c(I)c(O)c(I)cc12	.	-5	-62*	-29
CCCc1ccc(C(=O)O)cc1	.	.	.	2
CCCOc1ccc(CNC(=O)c2ccc3c(c2)N(CC)CCS3)cc1	-1%	-15	-65*	-14
C=CCc1ccc(OCC(O)CN2CCc3ccccc3C2)c(OC)c1 (stereo not drawn)	2%	49	-100*	-18
COc1ccc(OC)c(CNC(=O)C2CCCCN2S(=O)(=O)c2ccc(F)cc2)c1 (stereo not drawn)	.	.	.	-13
CCCN1CCC(=O)N(CCSc2ccc(Br)cc2)CC1	.	15	.	.
COc1ccc(-c2cn3c(n2)sc2cc(C(=O)Nc4ccc(F)cc4Cl)ccc23)cc1	.	.	.	-23
Cc1ccsc1/C=N/NC(=O)Cn1nc(C)c([N+](=O)[O-])c1C	-1%	-18	-11	-5
OC(COc1ccc(Cl)cc1Cl)CN1CCc2ccccc2C1 (stereo not drawn)	0%	24	-103*	-11
Cc1ccc(CS(=O)(=O)c2ncc(Cl)c(C(=O)Nc3ccc(OC(F)F)cc3)n2)cc1	-1%	2	-63*	-33

Screening data (PubChem)
